The results in this text go back to paper PMC4552634, “A New Set of Chemical Starting Points with Plasmodium falciparum Transmission-Blocking Potential for Antimalarial Drug Discovery” (PLoS ONE, 2015).

Read-outs that look alike come from different tables or passages of the source. Among all 13,000 compounds or so, about 3,200 (25%) showed an effect of 50% or more. Some of the results follow.

The experiment relates to P. falciparum stage V gametocytes. Details: BacTiter-Glo ATP luminescence viability of purified stage V gametocytes in 384-well plates, per cent inhibition versus DMSO. As to conditions: 48 h, 5 µM, inhibitor.

The % Inhibition is the relative decrease from the control value, in per cent. On to `COc1ccc(OCC(=O)Nc2nc(-c3ccc(OC)cc3)c(C)s2)cc1` [TCMDC-124330], for which the “% Inhibition” value was 22.09%.
As for `O=C(Nc1ccc(F)cc1F)NC1CCN(c2ccnc3cc(Cl)ccc23)C1` (stereo not drawn) [TCMDC-133658], the “% Inhibition” value was -14.22%.
On the same count and under the same terms, under `CCCCCCCN1C2CCC1CC(CCOc1ccnc3ccc(OC)cc13)C2` (stereo not drawn) [TCMDC-139275] stands 73.47%; under `COc1ccc(Nc2ncc3c(-c4cccc(NC(=O)Cc5ccc(O)cc5)c4)c[nH]c3n2)cc1OC` [TCMDC-135248], -43.02%; under `COc1cc(NC(=O)/C=C/c2ccccc2OC(F)(F)F)cc(OCCN2CCCCC2)c1` [TCMDC-140931], -34.24%.
The same measure, in the same setting: the value for `CC1(C)N=C(N)N=C(N)N1OCCCOc1ccccc1Cl` [TCMDC-131739] was -0.9938%; that for `Cc1cc(C)c(NC(=O)NC2CCN(CCCCCNC(=O)/C=C/c3ccc(Cl)c(Cl)c3)C2)c(C)c1` (centres unmarked) [TCMDC-139529] was 92.72%.
On the same count and under the same terms, the value for `CCC(Cc1cnc2nc(N)nc(N)c2n1)c1ccc(C(=O)O)cc1` (centres unmarked) [TCMDC-137331] was 24.52%; that for `CCCCCC(C)C(C)c1cc(O)c2c(c1)OC(C)(C)CC2c1cc[n+]([O-])cc1` (centres unmarked) [TCMDC-131347] was 15.63%; that for `O=C(/C=C/c1ccc(Cl)cc1)NCCCCCN1CCCC(C(=O)Nc2ccc(Cl)c(Cl)c2)C1` (centres unmarked) [TCMDC-136125] was -14.11%.
Turning to `O=C(Cn1c(CCc2cccc(F)c2F)nc(=O)c2ccccc21)N(CCN1CCCC1)Cc1ccc(-c2ccc(C(F)(F)F)cc2)cc1` [TCMDC-141059], the “% Inhibition” value was found to be 66.66%.
On the same count and under the same terms, the value for `Cc1ccc(S(=O)(=O)n2cc(-c3ccnc(N)c3)c3cc(Br)cnc32)cc1` [TCMDC-134306] was -5.282%; that for `CCCCOC(=O)[C@H](CCC)NC(=O)c1ccc(NS(=O)(=O)c2ccc3nc(N)[nH]c(=O)c3c2)cc1` [TCMDC-137698] was 14.55%.
On the same count and under the same terms, under `CCN(C(=O)c1ccc(NC(=O)c2cccs2)cc1)c1nc2c(C)cccc2s1` [TCMDC-125338] stands 37.84%; under `O=C(NCCCCN1CCN(c2cccc3ccccc23)CC1)c1ccc(NC(=O)c2ccc(Cl)cc2)cc1` [TCMDC-138514], -0.4742%; under `c1ccc(Oc2ccc(Nc3ccnc4cc(-c5ccc(CNCCN6CCOCC6)o5)ccc34)cc2)cc1` [TCMDC-138398], 12.11%.
On the same count and under the same terms, the value for `CC(C)CNCc1ccc(-c2cccc(CNC3CCN(Cc4ccccc4)CC3)c2)cc1` [TCMDC-140480] was 110%; that for `COc1ccccc1COc1c(C)nc(N)nc1N` [TCMDC-131356] was -14.22%; that for `COc1ccc(C=CC(=O)NC2CCC(CN3CCC(c4c[nH]c5ccccc45)CC3)CC2)cc1OC` (stereo not drawn) [TCMDC-139932] was 100.6%.
On to `COc1ccc(-c2cnc(N)nc2N)cc1Cl` [TCMDC-137297], for which the “% Inhibition” value is -3.357%.
On the same count and under the same terms, under `N#CCOc1c(C2CCN(CCCCNC(=O)c3ccc(-c4ccc(C(F)(F)F)cc4)cc3)CC2)ccc2c1CCCC2` [TCMDC-138769] stands 92.11%.
Still for that read-out and setting: under `O=c1cc(NCCCCNCc2cccc(Br)c2)[nH]c2ccccc12` [TCMDC-139312] stands -82.6%.
Same read-out and setting: under `Cc1nc2ccc3ccc(CNc4ccc(C(=O)CC(CCC(=O)O)C(=O)O)cc4)cc3c2c(=O)[nH]1` (stereo not drawn) [TCMDC-137855] stands 12.05%; under `Cc1cccc2nc(-c3ccc(-c4cccc(NC(=O)Nc5ccsc5)c4)s3)[nH]c12` [TCMDC-133208], 8.037%; under `CC(=O)N(Cc1cccc(-c2cccc(CNCc3ccc4c(c3)OCO4)c2)c1)C1CCN(Cc2ccccc2)CC1` [TCMDC-140529], -13.98%.
For `COc1cccc(CNC(=O)c2cc(CNCc3ccccc3)ccc2-c2cccc(CNCc3ccc(-c4ccccc4)cc3)c2)c1` [TCMDC-139616], the “% Inhibition” value is listed as 14.44%.
The same measure, in the same setting: the value for `CCNc1cc(C(=O)N[C@@H](Cc2ccccc2)[C@H](O)CNC(C)(C)CCCC(C)C)cc(N2CCCCS2(=O)=O)c1` [TCMDC-135211] was 24.29%.
Regarding `Nc1c(Cl)cc(C(O)CNCCCCCCOCCc2ccc(O)cc2)cc1Cl` (stereo not drawn) [TCMDC-132086], the “% Inhibition” value worked out at 21.31%.
On the same count and under the same terms, the value for `O=C(Nc1ccc(Cl)cc1)Nc1ccc(-c2ccc(-c3nc4ccccc4[nH]3)cc2)cc1` [TCMDC-133181] was -19.19%.
Still for that read-out and setting: under `c1cc(-c2ccc(CN3CCCCC3)cc2)cc(-c2nc3ccccc3[nH]2)c1` [TCMDC-133917] stands -5.733%; under `Cc1ccc(O)c(C(=O)c2cc(C(=O)Nc3ccccc3C)c(=O)n(-c3ccccc3C)c2)c1` [TCMDC-123627], 58.98%.
Same read-out and setting: the value for `CN1CCN(S(=O)(=O)c2cccc(Nc3nccc(N(C)c4ccc5c(c4)nc(NC(=O)c4cccs4)n5C)n3)c2)CC1` [TCMDC-134378] was 79.98%.
Regarding `Cc1[nH]c(C)c(-c2ccc(Oc3ccc(Cl)cc3)cc2)c(=O)c1Cl` [TCMDC-137418], the “% Inhibition” value is 32.25%.
Still for that read-out and setting: the value for `Cc1cc(C)c(C)c(S(=O)(=O)N2CCCCC(c3ccc(F)c(F)c3)=N2)c1C` [TCMDC-135419] was -64.55%; that for `COc1ccc(C(=C(C)CC(C)C(=O)O)c2ccccc2)cc1` (centres unmarked) [TCMDC-131745] was -8.546%.
For `CC(C)N1CCN(CCCCNc2c3ccccc3nc3ccccc23)CC1` [TCMDC-137573], the “% Inhibition” value amounted to 93.57%.
Same read-out and setting: the value for `CC(=O)Nc1ccc(OCCCN(Cc2ccccc2OC(F)(F)F)c2ccc(C(F)(F)F)c(C#N)c2)c(Cl)c1` [TCMDC-132789] was 32.58%; that for `Cc1ccc(/C=C/C(=O)NC2CCC(N3CCC(c4ccccc4C)CC3)CC2)cc1F` (stereo not drawn) [TCMDC-133514] was -74.34%; that for `COc1c(C)[nH]c(C)c(-c2ccc(Oc3cccc(C(F)(F)F)c3)cc2)c1=O` [TCMDC-135253] was 67.89%.
On the same count and under the same terms, the value for `CCN(CC)CCN(Cc1ccc(-c2ccc(C(F)(F)F)cc2)cc1)C(=O)Cn1c(CCc2cccc(F)c2F)cc(=O)c2c1CCCC2` [TCMDC-141327] was 62.98%; that for `Cc1cnc(C(=O)Nc2cccc(-c3ccc(-c4nc5ccc(F)cc5[nH]4)cc3)c2)cn1` [TCMDC-137029] was 23.15%.
The same measure, in the same setting: the value for `O=C(NCCCCN1CCC(c2cccc3ccccc23)CC1)c1ccc(NC(=O)c2ccc(Cl)cc2)cc1` [TCMDC-138340] was -11.24%.
For the compound `Cn1cc(C2CCN(CCCCNC(=O)c3ccc(C(=O)Nc4ccc(C#N)cc4)cc3)CC2)c2ccccc21` [TCMDC-138788], the “% Inhibition” value came out at -0.3465%.
As to `COc1ccc2ncc(F)c(CCN3CC(O)C(CNCc4nc5c(cc4Cl)OCC(=O)N5)C3)c2n1` (centres unmarked) [TCMDC-136079], the “% Inhibition” value (% Inhibition) was found to be 2.766%.
On to `CS(=O)(=O)c1ccc2c(c1)CCN(CCC1CCC(NC(=O)c3cc4cccc(Br)c4[nH]3)CC1)CC2` (stereo not drawn) [TCMDC-141425], for which the “% Inhibition” value is -26.4%.
Consider `CO/C(=C\C=C\c1cc2cc(Cl)c(Cl)cc2[nH]1)C(=O)NC1CC2CCCC(C1)N2C` (centres unmarked) [TCMDC-139067], for which the “% Inhibition” value came to 19.33%.
Same read-out and setting: the value for `CCCCCCCc1c(C)[nH]c2ccccc2c1=O` [TCMDC-137425] was 37.94%; that for `CCOC(=O)c1c(CN(CC)CC)n(-c2ccccc2)c2cc(Br)c(O)cc12` [TCMDC-125679] was -14.42%; that for `CCCCc1ccc(C(=O)Nc2ccc3nc(N4CCN(CC)CC4)cc(C)c3c2)cc1` [TCMDC-125578] was -16.83%.
On the same count and under the same terms, the value for `Oc1ccc(CCCNc2nc(NCc3cccc4ccccc34)nc(N3CCNCC3)n2)cc1` [TCMDC-133394] was 8.629%.
The same measure, in the same setting: under `C(=N\Nc1nccc2sc(-c3cccnc3)cc12)/c1cccnc1` [TCMDC-135297] stands -1.822%.
With `CNc1ccc(CNCc2cccc(-c3ccc(-c4nc5cccc(C)c5[nH]4)s3)c2)cc1.O=C(O)C(F)(F)F` [TCMDC-132983], the “% Inhibition” value was determined as 78.71%.
Same read-out and setting: under `O=C(Nc1ccc(F)c(C(F)(F)F)c1)N[C@H]1CCN(CCCCCNC(=O)C2CC2c2ccc(Cl)c(Cl)c2)C1` (stereo partly drawn) [TCMDC-136270] stands 88.79%; under `NC(N)=Nc1nc(-c2cccc(NC(=O)NCc3ccc(OC(F)(F)F)cc3)c2)cs1` [TCMDC-139556], 86.49%; under `Cc1c(CNCCCNc2nc3ccncc3[nH]2)sc(Br)c1Br` [TCMDC-140512], 32.17%.
`COc1ccc(NC(=O)NC2CCN(c3ccnc4ccccc34)C2)cc1` (centres unmarked) [TCMDC-133575]: the “% Inhibition” value is 3.669%.
The same measure, in the same setting: the value for `CCn1ccc2c(N3CCCS3(=O)=O)cc(C(=O)N[C@@H](Cc3ccccc3)[C@H](O)CNC(C)(C)c3cccc(OC)c3)cc21` [TCMDC-134672] was 43.65%.
Same read-out and setting: the value for `CCCCCCN1CCCN(Cc2ccc(C(=O)Nc3ccc(Cl)cc3)cc2)CC1` [TCMDC-136416] was 35.96%; that for `COc1cccc(CN2CCCC(CCC(=O)Nc3ccc(C(F)(F)F)cc3)C2)c1O` (centres unmarked) [TCMDC-124616] was -32.93%; that for `CN(C)c1cccc(NC(=O)NC2N=C(c3ccccc3)c3ccccc3N(CC(=O)N(C)c3ccccc3)C2=O)c1` (centres unmarked) [TCMDC-131985] was 33.13%.
On to `Clc1ccc(OCCC2CCN(CCCCCCCN3CCC(CCOc4ccc(Cl)c(Cl)c4)CC3)CC2)cc1Cl` [TCMDC-138967], for which the “% Inhibition” value was found to be 119.8%.
Same read-out and setting: under `CC(=O)c1ccc(-c2cccc3c(CC(=O)Nc4ccc5nccc(N6CCN(C)CC6)c5c4)cccc23)cc1` [TCMDC-139271] stands -10.77%.
The same measure, in the same setting: the value for `Nc1nc(N)c2c(Cl)c(N(Cc3ccccc3)Cc3ccccc3)ccc2n1` [TCMDC-137993] was -38.99%; that for `COc1ccc(-c2onc(C(F)(F)F)c2-c2ccc(Br)cc2)c(O)c1` [TCMDC-125235] was 3.062%; that for `CC(C)N1CCC(N(Cc2ccc(-c3ccc(C(F)(F)F)cc3)cc2)C(=O)Cn2c(SCc3cccc(F)c3F)cc(=O)c3c2CCC3)CC1` [TCMDC-141320] was 98.3%.
Same read-out and setting: under `CCCCNc1ccc(C(=O)NC2CCN(C[C@H](O)c3ccnc4ccc(OC)cc34)CC2)cc1` [TCMDC-141038] stands -7.518%; under `Cc1ccc(Nc2nc(C)cc(NC3CC3)n2)cc1` [TCMDC-133469], 5.355%; under `CS(=O)(=O)Cc1cccc(Nc2ncc(Cl)c(Nc3cccnc3C(N)=O)n2)c1` [TCMDC-134166], -54.44%.
Regarding `C#CCNCc1ccc(-c2cccc(-c3nc4c(C)cccc4[nH]3)c2)cc1` [TCMDC-132804], the “% Inhibition” value is recorded as -34.44%.
For the compound `COc1cc2c(c(OC)c1OC)C[C@H]1c3c(cc4c(c3-2)OCO4)CCN1C` [TCMDC-138525], the “% Inhibition” value is recorded as -52.76%.
With `O=C(Nc1ccc(Cl)c(Cl)c1)Nc1ccc2c(c1)CCNCC2` [TCMDC-133731], the “% Inhibition” value is listed as 29.44%.
Still for that read-out and setting: under `O=C(Nc1ccc(C(F)(F)F)cc1)NC1CCN(CCCCCNC(=O)C2CC2c2ccc(Cl)c(Cl)c2)CC1` (centres unmarked) [TCMDC-136256] stands 4.226%; under `O=C(/C=C/c1ccc(Cl)c(Cl)c1)NCC1CCCC(CN2CCC(c3c[nH]c4ccccc34)CC2)C1` (stereo not drawn) [TCMDC-139490], -31.4%; under `CCOC(=O)c1cc(C(=O)NCCCCN2CCC(c3ccc(CC)cc3OCC)CC2)ccc1-c1ccc(C(F)(F)F)cc1` [TCMDC-138755], 83.47%.
Same read-out and setting: under `CC(=O)Nc1ncc(C(=O)Nc2cccc(-c3ccc(-c4nc5ccc(F)cc5[nH]4)cc3)c2)s1` [TCMDC-136916] stands -12.2%; under `CC1(C)N=C(N)N=C(N)N1OCCCc1ccc(Cl)cc1Cl` [TCMDC-131692], 4.93%.
As for `NCCNC(=O)c1ccc(-c2cnc3[nH]cc(-c4ccc(C(N)=O)cc4)c3c2)cc1` [TCMDC-132359], the “% Inhibition” value is listed as 74.46%.
